Assay results as given in PubChem BioAssay (Tox21).
Inconclusive results are not listed. A call without a number means that no potency is given here. A number with no mark means an inactive call. Activity calls are given as the source filed them. The call rests on the fitted dose curve; in most records, active means well fitted curve in the direction sought with a large enough effect in the repeat runs; inconclusive means weak or mixed curves; inactive means no such curve, though single readings can be large; an effect the other way counts as inactive or inconclusive.

Experiments:
[1] = A CellTox Green Cytotoxicity Assay to monitor cytotoxicity in HEK293 cells - 40 hour (AID 1224871); further: nearly all actives have a fitted effect of over 45% in size; further: potency means the concentration at half of the fitted maximal effect
In short: (§1)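 Cytotoxicity was tracked continuously in HEK293 cells by a DNA-binding dye excluded from viable cells. Compounds were transferred in DMSO 5 h after seeding; fluorescence was recorded at intervals up to 40 h.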

[2] = qHTS RealTime-Glo MT Cell Viability Assay in HEK293 cells - 16 hour (AID 1224872); further: nearly all actives have a fitted effect of over 50% in size; further: potency means the concentration at half of the fitted maximal effect
In short: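 Nonlytic real-time viability readout: viable cells convert prosubstrate to NanoLuc substrate, giving luminescence proportional to live cell number. HEK293, 600 cells/well, compound added after 5 h, continuous culture at 37 C.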

[3] = qHTS RealTime-Glo MT Cell Viability Assay in HepG2 cells - 8 hour (AID 1224873); further: nearly all actives have a fitted effect of over 55% in size
In short: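 HepG2 cells (600/well) mixed with RealTime-Glo MT reagent, settled 5 h at 37 C/5% CO2 before compound addition. Nonlytic NanoLuc luminescence from viable-cell prosubstrate reduction read repeatedly during 40 h treatment at 37 C.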

[4] = qHTS RealTime-Glo MT Cell Viability Assay in HEK293 cells - 40 hour (AID 1224874); details: RealTime-Glo luminescence; max response: hits give low values; further: nearly all actives have a fitted effect of over 50% in size; further: potency means the concentration at half of the fitted maximal effect
In short: (§2)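 Nonlytic bioluminescent viability monitoring. HEK293 at 600 cells/well with reagent; 5 h settle; compound transfer by pintool; plates held at 37 C and read at set time points.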

[5] = A CellTox Green Cytotoxicity Assay to monitor cytotoxicity in HEK293 cells - 24 hour (AID 1224875); further: nearly all actives have a fitted effect of over 45% in size; further: potency means the concentration at half of the fitted maximal effect
In short: as §1

[6] = A CellTox Green Cytotoxicity Assay to monitor cytotoxicity in HepG2 cells - 16 hour (AID 1224876); further: nearly all actives have a fitted effect of over 45% in size; further: potency means the concentration at half of the fitted maximal effect
In short: (§3)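 Real-time, homogeneous cytotoxicity readout: dead-cell DNA staining by CellTox Green in HepG2 monolayers, fluorescence measured at timed intervals up to 40 h of continuous compound exposure.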

[7] = qHTS RealTime-Glo MT Cell Viability Assay in HepG2 cells - 32 hour (AID 1224877); further: nearly all actives have a fitted effect of over 55% in size
In short: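 Luminescence read-out: viable HepG2 cells reduce a prosubstrate to a NanoLuc substrate, giving a signal proportional to live cell number. Reads taken at 0, 8, 16, 24, 32 and 40 h of compound exposure at 37 C.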

[8] = A CellTox Green Cytotoxicity Assay to monitor cytotoxicity in HepG2 cells - 24 hour (AID 1224878); further: nearly all actives have a fitted effect of over 45% in size; further: potency means the concentration at half of the fitted maximal effect
In short: as §3

[9] = A CellTox Green Cytotoxicity Assay to monitor cytotoxicity in HepG2 cells - 40 hour (AID 1224879); further: nearly all actives have a fitted effect of over 40% in size; further: potency means the concentration at half of the fitted maximal effect
In short: as §3

[10] = qHTS RealTime-Glo MT Cell Viability Assay in HEK293 cells - 0 hour (AID 1224880)
In short: as §2

Row | Compound | Potency [1] | Potency [2] | Potency [3] | max response [4] | Potency [5] | Potency [6] | Potency [7] | Potency [8] | Potency [9] | Potency [10] | Potency [4]
1 | CCN(CC)c1ccc(C(=C2C=CC(=[N+](CC)CC)C=C2)c2ccc(S(=O)(=O)O)cc2S(=O)(=O)[O-])cc1 | inactive | inactive | inactive | -1.18% | inactive | inactive | inactive | inactive | inactive | inactive | –
2 | CCCOC(=O)c1c(Cl)c(Cl)c(Cl)c(Cl)c1C(=O)OCCC | inactive | inactive | inactive | 3.32% | inactive | inactive | inactive | inactive | inactive | inactive | –
3 | Cc1c[nH]c2ccccc12 | inactive | inactive | inactive | 17.2% | inactive | inactive | inactive | inactive | inactive | inactive | –
4 | CCN(CC)CCOc1ccccc1C(=O)CCc1ccccc1 | inactive | 10.7 µM (active) | inactive | – | inactive | inactive | inactive | inactive | inactive | inactive | 10.7 µM (active)
5 | CCOC(=O)c1ccc(NC(=O)CN2CCCCC2)cc1 | inactive | inactive | inactive | -19.4% | inactive | inactive | inactive | inactive | inactive | inactive | –
6 | CC(C)C1CCC(C(=O)N[C@H](Cc2ccccc2)C(=O)O)CC1 (stereo not given in full) | inactive | inactive | inactive | 3% | inactive | inactive | inactive | inactive | inactive | inactive | –
7 | CC1CCC(C(C)CS)CC1S (stereo not given) | 49 µM (active) | inactive | inactive | 10.8% | 43.6 µM (active) | inactive | inactive | inactive | inactive | inactive | –
8 | CCN(CC)C(=O)/C(C#N)=C/c1cc(O)c(O)c([N+](=O)[O-])c1 | inactive | inactive | inactive | 29.1% | inactive | inactive | inactive | inactive | inactive | inactive | –
9 | O=C(O)c1cccc(Oc2ccccc2)c1 | inactive | inactive | inactive | -1.97% | inactive | inactive | inactive | inactive | inactive | inactive | –
10 | Cc1cn([C@H]2C[C@H](F)[C@@H](CO)O2)c(=O)[nH]c1=O | inactive | inactive | inactive | 16.7% | inactive | inactive | inactive | inactive | inactive | inactive | –
11 | CCCCCCCCCCCCCCCCCC(=O)OCC(CC)CCCC (stereo not given) | inactive | inactive | inactive | 2.92% | inactive | inactive | inactive | inactive | inactive | inactive | –
12 | C1CCCCC1 | inactive | inactive | inactive | 1.11% | inactive | inactive | inactive | inactive | inactive | inactive | –
13 | O=C(c1ccccc1)C1CCC1 | 24.5 µM (active) | inactive | inactive | 13.2% | 24.5 µM (active) | 38.9 µM (active) | inactive | 38.9 µM (active) | 27.5 µM (active) | inactive | –
14 | O=C1NC(=O)c2cccc3cccc1c23 | inactive | inactive | inactive | -4.43% | inactive | inactive | inactive | inactive | inactive | inactive | –
15 | Cc1ccc(NC(=O)N(C)C)cc1NC(=O)N(C)C | inactive | inactive | inactive | -1.73% | inactive | inactive | inactive | inactive | inactive | inactive | –
16 | CC(CO)(CO)C(=O)O | inactive | inactive | inactive | 0.0251% | inactive | inactive | inactive | inactive | inactive | inactive | –
17 | CCCCCCCCCCCC(=O)OCC(O)CO (stereo not given) | inactive | inactive | inactive | 6.6% | inactive | inactive | inactive | inactive | inactive | inactive | –
18 | CCCCCc1ccco1 | inactive | inactive | inactive | 4.73% | inactive | inactive | inactive | inactive | inactive | inactive | –
19 | CCCCOCCOC(=O)c1cccnc1 | inactive | inactive | inactive | 0.954% | inactive | inactive | inactive | inactive | inactive | inactive | –
20 | CCN(CC)CCNC(=O)c1cc(Cl)c(N)cc1OC | inactive | inactive | inactive | -5.88% | inactive | inactive | inactive | inactive | inactive | inactive | –
21 | CCCCCCC(CO)CCCC (stereo not given) | inactive | inactive | inactive | 4.35% | inactive | inactive | inactive | inactive | inactive | inactive | –
22 | COc1cc(NS(=O)(=O)c2ccc(N)cc2)nc(C)n1 | inactive | inactive | inactive | 9.67% | inactive | inactive | inactive | inactive | inactive | inactive | –
23 | CN1C(CSCC(F)(F)F)Nc2cc(Cl)c(S(N)(=O)=O)cc2S1(=O)=O (stereo not given) | inactive | 19 µM (active) | inactive | – | inactive | inactive | inactive | inactive | inactive | inactive | 21.3 µM (active)
